# FLuc inh: Firefly luciferase inhibition profiling of diverse chemical library using quantitative high-throughput screening; purified P. pyralis luciferase, luminescence, biochemical; 76,000 tested, 2.5% active; Potency, µM (series often up to 115 µM), actives largely listed as inhibitors; note: % is set by controls: 0 for no effect and ±100 for the full control effect; nearly all actives have a fitted effect of over 65% in size
#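 FLuc 10nM, D-luciferin 10uM, ATP 10uM, Mg acetate 10mM, Tris acetate pH 7.5, Tween/BSA; cpd qHTS; enzyme added last; CCD luminescence.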
# HEK293 viab: GF-AFC viability counterscreen for inhibitors of alpha-synuclein gene (SNCA) expression; HEK-293-SNCA-luc viability, GF-AFC fluorescence, 24 h; Potency, µM (top dose mostly 57.1 µM), for inactives: top-dose activity change, negative = cytotoxicity, most hits filed as cytotoxic; 150,000 tested, 0.12% active;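 note: 0% = DMSO-treated cells and -100% = medium-only wells without cells; nearly all actives have a fitted effect of over 30% in size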
#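 HEK-293-SNCA-luc cells (1500/well) plated 24 h, then exposed 24 h to a dilution series; GF-AFC added 30 min at 37C, fluorescence 405/540 nm; normalised to medium-only and DMSO wells, Hill fit.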
# 3T3 cytotox: Cytotoxic Profiling in NIH 3T3 Cell Line of Diverse Libraries Using Quantitative High-Throughput Screening. AID 1345082, 2018. NIH 3T3 viability, CellTiter-Glo ATP luminescence, 48-72 h. Potency, µM (top dose mostly 96.7 µM), inactives show at the highest dose activity change, negative = cytotoxicity, usual class: inhibitors. 94,000 tested, 4.3% active; note: % is set by controls: 0 for no effect and ±100 for the full control effect; nearly all actives have a fitted effect of over 55% in size
#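 First NIH 3T3 cells are plated at 400 cells/well; next compound is pinned in; then plates incubate 48 or 72 hr at 37 °C; finally CellTiter-Glo is added and luminescence read after 10 min.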
# SNCA expr inhib: Primary qHTS assay for inhibitors of alpha-synuclein gene (SNCA) expression. HEK-293 SNCA-luciferase knock-in, luminescence, 24 h. Potency, µM (doses to about 57.2 µM), for inactives: at the highest dose activity change, negative = inhibition, usual class: inhibitors. 140,000 tested, 0.17% active;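 note: plate controls were DMSO cells for no effect and cell-free wells for full effect; nearly all actives have a fitted effect of over 45% in size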
# NPR1 antag: Natriuretic polypeptide receptor (hNpr1) antagonism - Primary qHTS | Atrial natriuretic peptide receptor 1 (Homo sapiens), P16066 | HEK293 hNpr1 GloSensor cGMP, ANP-stimulated luminescence | Potency, µM (top dose mostly 46.3 µM), without a hit: at the top dose activity change, negative = inhibition, usual class: inhibitors | 76,000 tested, 1.6% active; calls by dose curve; note: % is set by controls: 0 for no effect and ±100 for the full control effect; nearly all actives have a fitted effect of over 60% in size
#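 HEK293 cells stably expressing human Npr1 and cGMP GloSensor pGS-40F, loaded 2 h with 2% GloSensor reagent, given compound 30 min at room temperature. Luminescence read before and 20 min after 0.1 nM hNppA.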
# HEK cytotox: Cytotoxic Profiling in HEK 293 Cell Line of Diverse Libraries Using Quantitative High-Throughput Screening. HEK 293 viability, ATP luminescence (CellTiter-Glo), 48-72 h. Potency, µM (titrated, usually from 115 µM), for the others: at the highest dose activity change, negative = cytotoxicity, most hits filed as inhibitors. 94,000 tested, 6.6% active; note: % is set by controls: 0 for no effect and ±100 for the full control effect; nearly all actives have a fitted effect of over 60% in size
#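 CellTiter-Glo luminescence (cellular ATP) was read after 48 or 72 hr of compound exposure at 37 degree Celsius. Cells were HEK 293 plated at 250 cells/well.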
# Npr1 antag conf: Natriuretic polypeptide receptor (hNpr1) antagonism - Confirmation. shares compounds with NPR1 antag. HEK293 hNpr1 cGMP GloSensor luminescence, ANP-stimulated. Potency, µM (series often up to 57.6 µM), without a hit: at the top dose activity change, negative = inhibition, most hits filed as inhibitors. 1,400 tested, 76% active; calls by dose curve; note: nearly all actives have a fitted effect of over 70% in size
# Npr2 selectivity: Natriuretic polypeptide receptor (hNpr2) antagonism - Subtype selectivity assay; Potency, µM (doses to about 57.6 µM), for inactives: at the highest dose activity change, negative = inhibition, usual class: inhibitors; HEK293 hNpr2 GloSensor cGMP luminescence, CNP-stimulated; shares compounds with NPR1 antag; 1,400 tested, 67% active; calls by dose curve; note: nearly all actives have a fitted effect of over 70% in size
# FLuc inh counter: Natriuretic polypeptide receptor (hNpr1) antagonism - Confirmation firefly luciferase (FLuc) inhibition counterscreen. shares compounds with NPR1 antag. purified FLuc enzyme, luminescence, Km substrate. Potency, µM (series often up to 57.6 µM), for inactives: top-dose activity change, negative = inhibition, hits mostly inhibitors. 1,400 tested, 0.7% active. AID 1347047, 2019; note: 0% is about no effect
# GloSensor cGMP: Natriuretic polypeptide receptor (hNpr1) antagonism - Counterscreen GloSensor control cell line | 1,400 tested, 69% active | Potency, µM (series often up to 57.6 µM), inactives show at the highest dose activity change, negative = inhibition, usual class: inhibitors | shares compounds with NPR1 antag | HEK293 GloSensor cGMP, SNP-stimulated, luminescence | AID 1347051, 2019; calls by dose curve; note: % is set by controls: 0 for no effect and ±100 for the full control effect; nearly all actives have a fitted effect of over 70% in size
# * marks the source's active call; other numbers are inactive results; i = inactive; u = inconclusive; x = no result shown; [ ] = another dose, or the depositor's remark. Sampled rows, rich in hits. Any-hit rate of the full collection: about 7.4%. Unless noted, calls come from the whole dose curve; as a rule, active = well fitted curve in the direction sought with a large enough effect; inconclusive = small, poorly fitted or top-dose-only effect, or another doubt; inactive = no such curve, though single readings can be large; an effect the other way counts as inactive or inconclusive. Potency is the fitted concentration of half-maximal effect.
SMILES,FLuc inh,HEK293 viab,3T3 cytotox,SNCA expr inhib,NPR1 antag,HEK cytotox,Npr1 antag conf,Npr2 selectivity,FLuc inh counter,GloSensor cGMP
C[S+](=O)([O-])c1cccc(-c2nnc3ccc(C(=O)NCC(F)F)cn23)c1,x,9%,-14%,11%,x,1%,x,x,x,x
O[C@H]1CC[C@@H](Cc2cc(-c3ccc(F)cc3)on2)O[C@@H]1CNC1CCCCC1,i,-23%[87.6 µM],40µM*,77%[87.6 µM],u,u,u,u,-23%[86.2 µM],-20%[86.2 µM]
CC1(C)[C@H]2CC[C@@H](CNC(=O)c3cccnc3)[C@@H]1C2,i,9%[87.6 µM],u,-13%[87.6 µM],-20%[70.6 µM],-32%[172 µM],x,x,x,x
COc1ccc(CN2CCc3oc(C)c(C(=O)N4CCCCCC4)c3C2)cc1,i,u,u,-4%,-14%,u,x,x,x,x
O=C(NC1CCN(c2ccc3nnc(-c4ccccc4)n3n2)CC1)c1cccc(Cl)c1,x,x,u,x,x,-26%,x,x,x,x
CC(=O)NC1CCN(c2ccc3nnc(-c4ccccc4)n3n2)C1 (stereo not given),x,x,-16%[138 µM],x,x,1%[172 µM],x,x,x,x
COc1ccc(OCC(=O)N2CCC(Cc3nc(-c4ccc(OC)cc4)no3)CC2)cc1,i,u,14µM*,-26%,10µM*,13µM*,11µM*,14µM*,-2%,12µM*
O=C1COc2ccc(-c3ccoc3)nc2CN1Cc1ccccc1,i,u,u,u,u,u,u,u,-3%[86.2 µM],u
O[C@H]1[C@H](NCc2ccc(F)cc2)[C@H]2CO[C@H](O2)[C@@H]1Oc1ccccc1,i,-11%[87.6 µM],-3%[138 µM],-14%[87.6 µM],0%[70.6 µM],-20%[172 µM],x,x,x,x
Cc1ccccc1-c1cnc2[nH]cc(CC(=O)N3CCOCC3)c2c1,i,-11%[87.6 µM],-55%[138 µM],-18%[87.6 µM],2.8µM*,112µM*,2.8µM*,4.4µM*,-1%[86.2 µM],2.2µM*
CC1=C[C@@H](CN2CCN(C)CC2)[C@H](C(C)C)C[C@H]1Cc1nnc(C)o1,i,2%[87.6 µM],3%[174 µM],7%[87.6 µM],3%[70.6 µM],u,x,x,x,x
COc1ccccc1N1CCN([C@@H]2[C@H](O)[C@H](CO)O[C@@H]2CN(Cc2ccc(F)cc2)Cc2ccc(F)cc2)CC1,i,u,32µM*,u,u,28µM*,u,14µM*,0%,-24%
CC(C)S(=O)(=O)N1CC(Oc2ccc(-c3noc(C4CCOCC4)n3)cc2)C1,i,9%,-14%,-10%,2.2µM*,u,11µM*,12µM*,-1%,11µM*
O=C(CC1CCCCC1)N1CCC(c2noc(COc3ccc(F)cc3)n2)CC1,i,-9%,u,-4%,7.1µM*,u,12µM*,14µM*,-7%,14µM*
CN(C)c1ccc(CN2CCn3c(nn(-c4ccc([N+](=O)[O-])cc4)c3=O)C2)cc1,i,8%,u,6%,11µM*,32µM*,17µM*,19µM*,3%[86.2 µM],14µM*
Cc1ccc(-n2ncc3c(NC4CCCCCC4)ncnc32)cc1Cl,x,1%,x,29%,x,x,x,x,x,x
CC(=O)N1CCN(c2nc3c(s2)CC(C(=O)Nc2cc(F)cc(F)c2)CC3)CC1 (stereo not given),i,u,u,-25%,10µM*,10µM*,17µM*,19µM*,44%,11µM*
COCC(=O)N1CCN(C(=O)c2nc3cccnc3n(-c3ccccc3OC)c2=O)CC1,x,16%,-16%,-17%,x,-1%,x,x,x,x
CSCc1nc(CNc2nc(C3CCCC3)nc3c2cnn3C)cs1,i,-19%,u,-10%,8.9µM*,25µM*,15µM*,19µM*,0%,12µM*
CCc1cc(=O)n(CC(=O)Nc2ccc3c(c2)OCCO3)c(-c2cccc(F)c2)n1,i,-4%,u,9%,u,u,u,-27%,1%,u
Cc1ccc(CN2CCCC23Cc2ccccc2CNC3=O)cc1 (stereo not given),x,-8%,u,-12%,x,u,x,x,x,x
Clc1ccc(Nc2cnc3ccc(-c4ccccc4)nn23)nc1,i,20%[87.6 µM],u,46%[87.6 µM],u,u,x,x,x,x
COc1cccc(S(=O)(=O)N2CCC(n3cnnc3C(C)C)CC2)c1,i,-8%,u,3%,u,-27%,u,u,-2%,u
O=C(c1ccc(F)c(F)c1)N1CCN(C(=O)c2nnn3c2COC(c2ccc(Cl)cc2)C3)CC1 (stereo not given),i,1%,u,-20%,13µM*,-46%,22µM*,22µM*,8%,19µM*
CC(C)c1ccc(CC(=O)N2CCCc3ncc(C(=O)NCCN4CCCC4)cc32)cc1,i,-10%[87.6 µM],u,43%[87.6 µM],1%[70.6 µM],u,x,x,x,x
CCCn1cc(C(=O)NC(C)c2cnn(-c3cccc(F)c3)c2C)c(C)n1 (stereo not given),i,-12%,-31%,-20%,2.8µM*,u,4.3µM*,6.1µM*,4%,3.1µM*
